Results from PubChem BioAssay (NCI).
About 83,000 compounds went through this panel and 20% of them were active in at least one assay; those are over-represented in the sample as a whole.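 Testing used 96-well plates and a 48-hour single-concentration exposure. Example: -40 means 40% of the starting cells died.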 Unmarked numbers belong to inactive results. Active and inactive are the calls of the source. Rule for the calls: active = growth percent below 10; inactive = the rest.

The molecules below were run on NCI-H522 lung (assay: NCI-60 one-dose screen, 48 h (100 = growth as untreated, 0 = no growth, -100 = all killed)). Details: 10 µM unless noted.
O=C1CCCCN1c1ccc(C2=NCCCN2)cc1 gave a growth of 79.1%. With O=C(Oc1ccc2c(c1)sc1nc(-c3ccccc3)[nH]c(=O)c12)C(F)(F)F the growth was 25.1%. CCNC(=O)N1CCc2c(Br)c3c(c(OC)c2C1Cc1ccc(OC)cc1)OCO3 (stereo not given) gave a growth of 25.5%. Cc1ccccc1N1CCN(C(=S)c2ccccc2)CC1 showed a growth of 47.8%. With CS(=O)(=O)Nc1cc(-c2ccc3ncnc(Nc4ccc(F)c(Cl)c4)c3c2)ccc1Cl the growth was 19%. In the case of Fc1cc2[nH]ncc2c2c3c(c(-c4cn[nH]c4C(F)(F)F)nc12)CCCC3, the growth is reported as -24.2% (active). COc1ccc(CNc2ccc3nc(NC(=O)CN4CCCCCC4)sc3c2)cc1 was tested, and the growth was 70.3%. With COc1c2c(cc3c1C(=O)N[C@@H]1[C@@H](O)[C@@H](O)[C@H](O)C[C@@H]31)OCCO2 the growth was 93.4%. CCN1C(=O)N(c2ccccc2)C2NC(=S)N(/N=C/C=C/c3ccccc3OC)C21 (stereo not given) was tested, and the growth was 9.88% (active). With CSc1nc2ccc(C)cc2cc1/C=C1/C=C(c2ccccc2)NC1=O the growth was 67.6%. With CC1=Nc2cnc(Nc3ccc(N4CCCCC4)cc3)nc2Nc2ccccc21 the growth was 40%. Nc1c(C(=O)Nc2cccc3ncccc23)sc2nc3c(cc12)CN(Cc1ccccc1)CC3 showed a growth of 55.8%. Work on COCCn1cc(-c2nc(-c3cn(CCOC)c4ncccc34)cs2)c2cc(F)ccc21 yielded a growth of 33.3%. COC(=O)[C@]1(C)CCC[C@]2(C)[C@H]3C[C@@H]4[C@H]5[C@@H]6CC/C(=N\OCC/C(N)=N/O)[C@H]5[C@@]3(CC[C@H]21)CC4(C(C)C)O6 was tested, and the growth was 54.7%. With c1ccc(-c2nc3ccccc3[nH]2)c(OCCCCCOc2ccccc2-c2nc3ccccc3[nH]2)c1 the growth was 66.1%. COc1ccc(NC(=O)c2ccc(Nc3ncnc4c3cnn4-c3cccc(F)c3)cc2)cc1 showed a growth of 96.9%. Cc1c2ncccc2nc2[nH]c3ccc(OCCN(C)C)cc3c12 showed a growth of 22.9%. In the case of Cc1ccc2cnc(N)c(C#Cc3cc(C(=O)Nc4ccc(CN5CCN(C)CC5)c(C(F)(F)F)c4)cnc3C)c2c1, the growth is reported as -10.2% (active). With Cc1ccc2c(c1)sc1nc(-c3c[nH]c4ccccc34)c(Nc3ccccc3)n12 the growth was 90.6%. For C(=C(\C1=NCCN1)n1ccc2ccccc21)/c1ccccc1, the growth was 89.7%. With Cc1ccc2c(c1)=C/C(=C\c1cc(-c3ccccc3)[nH]c1O)C(=O)N=2 the growth was 27%. In the case of Cc1cc(Cl)nc(N2CCN(CCNc3ccnc4cc(Cl)ccc34)CC2)n1, the growth is reported as 51.8%. For O=C(NNc1nc2cc(F)ccc2n2c(CN3CCOCC3)ccc12)c1ccccc1, the growth was 9.17% (active). Work on CCN(CC)CCOc1ccc(/C(=C(\C)Cc2ccc(OC)cc2)c2ccc(OC(=O)NCc3ccccc3)cc2)cc1 yielded a growth of 69.7%. COC(=O)c1c2c(c[n+]([O-])c1C)C(=O)C=C(NCc1ccccc1)C2=O was tested, and the growth was -57.9% (active). O=S(=O)(Nc1cc(F)cc(F)c1)c1ccc(-c2cnc(C3CC3)o2)cc1 was tested, and the growth was 7.85% (active). With COc1ccc2c(c1)CC[C@@H]1[C@@H]2CC[C@]2(C)c3c(cc(C#N)c4c3sc3ccccc34)C[C@@H]12 the growth was 96.5%. C=C(c1ccc(C(=O)O)c(F)c1)c1cc2c(cc1C)C(C)(C)CCC2(C)C gave a growth of 78.1%. For C[C@@H]1CN(c2cnc(C(=O)Nc3cc(F)cc4cccnc34)cn2)C[C@H](C)N1, the growth was 51.7%. In the case of c1cc(OCCN2CCCCC2)ccc1CNc1ccc2nc(CCC3CCCCC3)[nH]c2c1, the growth is reported as 50.4%. COc1cc(/C=C/C(=O)c2cc(OC)c(OC)c(OC)c2)ccc1Oc1nc2c(c(=O)n(C)c(=O)n2C)n1C was tested, and the growth was -68.7% (active). Clc1cccc(C2Cc3cnccc3-c3[nH]c4ccncc4c32)c1 (stereo not given) was tested, and the growth was 51.9%. For C=CCn1cc(-c2nc3ccccc3s2)c2cc(-c3ccc4c5c(cccc35)C(=O)N(CCO)C4=O)ccc21, the growth was 88.7%. For CC(C)CCC[C@@H](C)[C@H]1CC[C@H]2[C@@H]3CC=C4c5sc(Nc6cc(C(F)(F)F)cc(C(F)(F)F)c6)nc5CC[C@]4(C)[C@H]3CC[C@]12C, the growth was 101%. With COc1ccccc1/C=C/C(=O)Nc1ccc(F)cc1 the growth was 72.4%. Molecule c1ccc(-c2ccc3c(c2)C2(CCNCC2)CN3)cc1 has a growth of 88.3%. For CN(C)c1ccc(C(=S)c2ccc(N(C)C)cc2)cc1, the growth was 29%. CCN(CC)CCCNc1cc(OC)c(OC)c2cccnc12 was tested, and the growth was 20.9%. COc1cc(/C=C2\C(=O)N(CCCOc3cc(O)c4c(=O)cc(-c5ccccc5)oc4c3)c3ccccc32)cc(OC)c1O showed a growth of 36.4%. For COC12C=C/C(=C(/C(=O)OCc3cncnc3)C(=O)CCCCCCCCC3(OC)C=C/C(=C(/C(=O)OCc4cncnc4)C(=O)CCCCCCCC1)O3)O2, the growth was -33.8% (active).
